# Experimental data taken from ChEMBL document CHEMBL3988442, “University of Dundee, Small-Polar-MMV Screening Library” (2021).
# Biological target: Sialic acid-binding Ig-like lectin 9 (Homo sapiens) (UniProt Q9Y336)
# Assay: Hs-Siglec9 ALPHAscreen SOP 20170721
# Design: scale not given: direction of the effect not stated beside the values
# Settings: 10 µM
# Chain of Sialic acid-binding Ig-like lectin 9 (Homo sapiens) (Q9Y336 whole entry): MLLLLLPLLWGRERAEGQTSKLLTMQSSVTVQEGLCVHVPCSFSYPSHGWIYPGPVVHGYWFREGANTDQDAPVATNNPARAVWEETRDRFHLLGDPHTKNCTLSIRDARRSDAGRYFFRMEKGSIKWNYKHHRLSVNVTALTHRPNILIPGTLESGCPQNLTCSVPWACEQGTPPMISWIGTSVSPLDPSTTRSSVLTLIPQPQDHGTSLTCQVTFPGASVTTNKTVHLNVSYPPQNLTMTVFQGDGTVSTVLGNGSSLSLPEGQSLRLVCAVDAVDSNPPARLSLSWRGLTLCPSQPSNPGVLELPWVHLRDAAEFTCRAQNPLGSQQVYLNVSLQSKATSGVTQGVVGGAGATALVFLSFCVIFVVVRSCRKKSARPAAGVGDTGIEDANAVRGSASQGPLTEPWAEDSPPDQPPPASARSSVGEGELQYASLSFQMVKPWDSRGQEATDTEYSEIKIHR
row,SMILES,Percent Effect
1,Cn1ccc(CN2CCC(COC3CCCC3)CC2)cc1=O,2.17%
2,CCCC(NC(=O)c1cc(C)ccc1C)c1nnn[nH]1 (stereo not given),20.1%
3,NC(=O)C1CCCN(C(=O)c2cnc3c(cnn3C3CCCC3)c2)C1 (stereo not given),18.9%
4,Cc1ccc(NC2CCN(C(=O)CN(C)C3CC3)CC2)nn1,16.3%
5,CCCOCC(=O)NC1CCc2nc(C)cn2C1 (stereo not given),1.69%
6,CNC(=O)c1cc2c(nc1NCC(C)C)CCN(S(=O)(=O)C1CC1)CC2,-6.06%
7,CC(C)n1cc(S(=O)(=O)N2CCCCC2)cn1,14.1%
8,Cc1cccc(N2CCN(C(=O)CN3CCN(CCO)CC3)CC2)c1,6.75%
9,CNc1cccc(C2CCCN(C(=O)c3ccncc3)C2)n1 (stereo not given),0.305%
10,CCN(CC)C(=O)Cn1ccc2cc(NC(=O)C3CCCO3)ccc21 (stereo not given),1.14%
11,Cc1nccn1-c1cc(CNC(=O)C(C)(C)C)ccn1,6.88%
12,CCOc1ccc(C(=O)NS(=O)(=O)c2cncc(Br)c2)cc1OC,34.9%
13,CC(C)CNC(=O)CN1C=Nc2ccccc2S1(=O)=O,-6.85%
14,CC(CNC(=O)N1CCSCC1)Cc1cccs1 (stereo not given),-1.72%
15,NS(=O)(=O)CCNC(=O)c1nnn(-c2ccc(F)cc2)c1C1CC1,0.877%
16,O=C(NCCOCC(F)(F)F)c1ccc(-c2ccco2)[nH]c1=O,3.06%
17,O=C(NCCO)Nc1cccc(Cl)c1SC(F)F,20.6%
18,Cc1nc(CN2CCCCC2Cn2cncn2)nc2ccccc12 (stereo not given),-19.4%
19,N#CCSCCCN1CCCN(C(=O)c2ccccc2)CC1,1.74%
20,COC(=O)CCN1CCCC1c1ccccc1Cl (stereo not given),1.78%

row,SMILES,Percent Effect
1,Cc1cncc(C2CCCN(C(=O)c3scnc3C)C2)n1 (stereo not given),2.37%
2,COCCc1noc(CN2CCN(CC(O)c3ccccc3)CC2)n1 (stereo not given),-0.576%
3,O=C(NCc1ccc(F)cc1)N1CCC(C2OCCO2)CC1,6.03%
4,Cc1nn(C)c(C)c1C1CCCN1CC(=O)NC(C1CC1)C1CC1 (stereo not given),11.2%
5,Cn1ccc(C(=O)NC2CCC23CCN(C(=O)c2ccncc2)CC3)c1 (stereo not given),16.4%
6,CN(CC(=O)N1CCN(c2ncccn2)CC1)c1ccc(Cl)cn1,10.1%
7,Cc1ncsc1CN1CC[C@H]2OCC[C@@]2(C(=O)NC(C)C)C1,-6.45%
8,Cc1nc(C)n(CC2CCCN(CCCOc3ccccc3)C2)n1 (stereo not given),3.65%
9,Cc1csc(CNC(=O)N(C)Cc2cnn(C)c2)n1,2.62%
10,Cc1noc(-c2ccc(N3CCCC(C(=O)N4CCSCC4)C3)nc2)n1 (stereo not given),1.74%
11,CC(=O)NCCNC(=O)CN1CCN(Cc2nccn2C)C(C)C1 (stereo not given),14%
12,COc1ccc(CNC2CCN(CCc3ccncc3)CC2)cc1O,9.91%
13,O=C1[C@@H]2CCN(Cc3ccoc3)C[C@@H]2OCCN1Cc1cccnc1,5.81%
14,Cc1nccn1-c1cc(CNC(=O)CCNC(=O)C2CCCC2)ccn1,9.11%
15,Cc1nn(C)cc1CN1CCC(C2Nc3ccccc3S(=O)(=O)N2)CC1 (stereo not given),2.59%
16,O=C(N[C@@H]1CN(Cc2ccc3c(c2)OCO3)[C@@H]2CCCO[C@@H]21)C1CC1,0.764%
17,CC(C)c1nnc2n1CCN(Cc1csc(CC(=O)N(C)C)n1)C2,3.17%
18,COc1ccc(NC(=O)NCC(O)c2ccc(F)cc2F)c(OC)c1 (stereo not given),-3.56%
19,Cc1ccc(Cl)cc1C(=O)N1CCC2(CC1)c1ccccc1[C@@H](N)[C@@H]2O,40.2%
20,Cc1cc(C)n(CC2CCCN2C(=O)c2ccc3c(c2)nnn3C)n1 (stereo not given),-4.94%
